# SF-1 inh = inhibitors of human nuclear receptor SF-1; AID 525; actives 0.55% (n = 65,000); CHO-K1 Gal4-SF-1 LBD luciferase reporter; Q13285; inhibition, % at 10 µM;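 active means inhibition above the mean inhibition of all tested compounds plus 3 SD, cut at about 48% in these data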;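 further: 0% = SF-1 transfected cells with DMSO and 100% = mock-transfected cells lacking SF-1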
# Target sequence (Q13285 whole entry, looked up, the tested form may be a part): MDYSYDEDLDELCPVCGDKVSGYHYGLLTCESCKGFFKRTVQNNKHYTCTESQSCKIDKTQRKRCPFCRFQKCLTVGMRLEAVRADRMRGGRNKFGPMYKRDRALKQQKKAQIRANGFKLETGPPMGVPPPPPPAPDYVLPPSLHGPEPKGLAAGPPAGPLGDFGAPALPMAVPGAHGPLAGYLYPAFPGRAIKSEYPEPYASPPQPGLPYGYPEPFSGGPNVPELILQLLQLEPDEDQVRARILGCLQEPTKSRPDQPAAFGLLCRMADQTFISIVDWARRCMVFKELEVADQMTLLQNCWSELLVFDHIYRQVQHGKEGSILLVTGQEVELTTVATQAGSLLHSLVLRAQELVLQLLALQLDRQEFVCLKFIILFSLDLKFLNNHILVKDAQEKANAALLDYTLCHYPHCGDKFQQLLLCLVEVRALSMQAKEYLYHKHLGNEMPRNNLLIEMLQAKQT
# The depositor's hits bear a star. This excerpt belongs to a sample that is enriched for hits.
SMILES,SF-1 inh
COCCn1c(C)cc(C(=O)COC(=O)C23CC4CC(CC(O)(C4)C2)C3)c1C,-77
O=C(Nc1ccccc1F)c1ccncc1,5
CC(C)Nc1nc(SCC(=O)Nc2ccccc2)nc(N2CCOCC2)n1,-3
CN(C)c1ccc(-c2nc3ccccc3n2C)cc1,59*
CCOc1cccc(C(=O)Nc2nnc(-c3ccco3)s2)c1,-11
Cc1occc1C(=O)N1CCN(c2ccc(Cl)c(Cl)c2)CC1,56*
COc1ccccc1C(=O)Nc1ccc2c(c1)OCCO2,-76
CCc1c(C)nc(SC)n(CC#N)c1=O,6
COc1cccc(C(=O)Cn2c(Br)nc3c2c(=O)n(C)c(=O)n3C)c1,12
O=c1cc(CSc2nnc(-c3ccccc3)o2)c2ccccc2[nH]1,8
COc1cc2c(C#N)c(N3CCN(c4ccccc4OC)CC3)nc(N)c2c(N)n1,73*
O=C(Nc1nnc(C2CCCCC2)s1)c1ccco1,-70
Cc1ccc(-c2csc3n[nH]c(=S)n23)cc1,0
COc1ccc(-c2c(C)n([O-])c3c([n+]2=O)CCC3)cc1OC,-4
Cc1cc(C)cc(-n2cc3c(=O)n(C)c(=O)n(C)c3c2)c1,-1
Oc1c(/C=N/c2ncn[nH]2)ccc2ccccc12,7
COc1ccc(NC(=O)c2ccco2)c(NC(=O)Cc2cccs2)c1,-7
COc1ccc(N2C(=O)C3CCCN3C2c2ccc(C)cc2)cc1Cl (stereo not given),-4
CCCCOc1ccc(S(=O)(=O)Nc2cccnc2)cc1,49*
CC(C)CNC(=O)CN(C1CCCCC1)S(=O)(=O)c1ccccc1,15
NS(=O)(=O)c1ccc(CCNC2CC(=O)N(Cc3ccccc3)C2=O)cc1 (stereo not given),-7
COC(=O)C1=C(N)N(c2ccc(F)cc2)C2=C(C(=O)CCC2)C1c1ccc2c(c1)OCO2 (stereo not given),13
COc1ccc(NC(=O)Nc2cccc(C)n2)cc1,-64
CCOC(=O)N1CCC(NC(=O)C2CCN(Cc3nc(-c4ccc(CC)cc4)oc3C)CC2)CC1,16
CCOC(=O)c1cnn2c(C)cc(-c3ccccc3)nc12,-65
SMILES,SF-1 inh
COc1cc(SC)ccc1C(=O)Nc1ccccc1C#N,-60
Cc1ccc(S(=O)(=O)N2CCN(C(=O)CN3CCN(C)CC3)C2)cc1,7
Cc1cc(C(=O)Nc2sc3c(c2C#N)CCC3)no1,-116
Nc1cccc(-c2nc3ccc(N)cc3s2)c1,61*
CCC(Sc1ccccn1)C(=O)Nc1nnc(C)s1 (stereo not given),-6
Cc1onc(-c2ccccc2)c1C(=O)Nc1cccc(C#N)c1,-2
COCCNc1nc2c(c(=O)n(C)c(=O)n2C)n1Cc1cccc(C)c1,-2
CCOc1cccc(C(=O)Nc2cccc(-c3nnc(-c4ccc(C)cc4)o3)c2)c1,11
Cc1ccc(S(=O)(=O)Nc2nc(C)cc(NCCN)n2)cc1,-8
Fc1ccc(-n2[nH]nnc2=S)cc1N1CCCC1,5
O=C1NC(NS(=O)(=O)c2ccccc2)(C(F)(F)F)C(=O)N1Cc1cccnc1 (stereo not given),10
COc1ccc(C(=O)Nc2ccccc2-c2nnn(CC(=O)NCc3ccco3)n2)cc1,8
CCOc1cc(N2CCOCC2)c(OCC)cc1NC(=O)CSc1cccc[n+]1[O-],-8
CC(=O)c1cnc2cc(-c3ccccc3)nn2c1C,-50
CC(C)c1ccc2oc(-c3cc(N)ccc3O)nc2c1,60*
COc1ccc(-c2cc(C(F)(F)F)nc(N3CCN(c4ccccc4)CC3)n2)cc1OC,-12
O=C(NC1=NCCS1)C1COc2ccccc2O1 (stereo not given),66*
CCOC(=O)c1cnc(-n2nc(C)cc2C)nc1NC(C)c1ccccc1 (stereo not given),49*
Nc1c(C(=O)NCCN2CCOCC2)c2nc3ccccc3nc2n1CCc1ccccc1,16
O=C(Nc1nnc(C2CCCC2)s1)C1CCN(S(=O)(=O)c2ccc(Cl)cc2)CC1,-1
Cn1c(=O)c2c(nc(NC(Cc3ccccc3)C(=O)O)n2Cc2ccccc2)n(C)c1=O (stereo not given),9
COCCNC(=O)CSCc1nc(-c2ccc(SC)cc2)oc1C,90*
COc1ccc(-c2nc(N3CCOCC3)nc3nn4c(C)c(CCC(=O)O)c(C)nc4c23)cc1,4
COC(=O)c1cccc(C(=O)Nc2ccc(C)cc2)n1,-50
O=C(O)c1cccc(OCc2ccccc2Cl)c1,-80
SMILES,SF-1 inh
COc1cc(C2C(C#N)=C(N)Oc3cc(N(C)C)ccc32)cc2c1OCO2 (stereo not given),59*
CCOCCCNC(=O)CCS(=O)(=O)Cc1ccc(C)cc1,18
Cc1ccc(-c2nc3nc4ccccc4nc3n2Cc2ccco2)cc1,59*
C/C=C(\C)CN1CCc2cc(OC)c(OC)cc2C1,11
Cc1ccc2oc(=O)c3cnn(CC(=O)NCCC(C)C)c3c2c1,14
CC(=O)c1c(NCCc2ccccc2)cc(C)oc1=O,8
O=C(CC1OC(=O)c2ccccc21)c1ccco1 (stereo not given),2
c1ccc(-n2ncc3c(NC4CCCCCC4)ncnc32)cc1,-91
CC1=C(C(=O)Nc2ccccn2)C(c2cccnc2)n2nnnc2N1 (stereo not given),-9
C/[N+]([O-])=C1\Cc2ccccc2C1=O,-13
O=C(NCCn1ccc2ccccc21)c1ccc2c(c1)OCO2,-72
CCSc1nnc(NC(=O)CSc2nc3c(c(=O)n2-c2ccccc2)SCC3)s1,3
CC1CN(c2ncnc3c2cnn3-c2ccc(Cl)cc2)CC(C)O1 (stereo not given),-75
c1cncc(-c2nnc(SCc3nc4ccccc4[nH]3)o2)c1,56*
CCN=C1SC(C(=O)Nc2cccc(OCC)c2)CC(=O)N1CC (stereo not given),24
CCOC(=O)C1=C(C)NC2=C(C(=O)CCC2)C1c1cc(OC)ccc1OC (stereo not given),-2
C/C(Cl)=C\Cn1c(NCCc2ccccc2)nc2c1c(=O)n(C)c(=O)n2C,62*
O=c1cc(N2CCC(Cc3ccccc3)CC2)[nH]c(=O)n1C1CCCCC1,-3
COc1ccc(Cl)c(Cn2c(NCc3ccco3)nc3c2c(=O)n(C)c(=O)n3C)c1,49*
O=C(Nc1ccc2c(c1)OCCO2)c1c(F)cccc1F,-56
O=S(=O)(NCCc1cn2ccccc2n1)c1cccs1,-18
CCOC(=O)c1ccc(N2Cc3cc(C)c(C)cc3C2)cc1O,0
O=C(Cn1nc(Cc2cccnc2)c2ccccc2c1=O)NCc1ccc2c(c1)OCO2,-4
O=C(CCN1C(=O)c2ccccc2C1=O)OCn1nnc2ccccc2c1=O,4
O=C(Nc1nsc(-c2ccccc2)n1)c1cccs1,-77
SMILES,SF-1 inh
Cc1nn(-c2ccccc2)c(C)c1C(=O)OCC(=O)c1c(N)n(CC(C)C)c(=O)n(C)c1=O,55*
Cc1ccc(S(=O)(=O)N(CCO)c2cc3c(s2)CCCC3)cc1,30
c1ccc(-c2nc(NCc3ccco3)c3ccccc3n2)nc1,76*
COc1cccc(-c2nc(-c3ccc(NC(=O)c4cccnc4)cc3)no2)c1,-55
N=c1c2c3c(sc2nc2n1CCCCC2)CCCCC3,-12
C=CCn1c(C)cc(C(=O)CSc2nnc(Cc3ccccc3)o2)c1C,-14
COc1ccc(C(=O)Nc2cccc(OC)c2)cc1,-81
COc1cccc2cc(C(=O)C3=C(O)C(=O)N(CCN4CCOCC4)C3c3cccs3)oc12 (stereo not given),13
